Assay results as given in publication PMC4336329 (PLoS ONE, 2015).
Screen size: about 310,000 compounds; about 14,000 (4.5%) showed an effect of 50% or more. The effect is printed as a negative number. Many of the other results were omitted from the sample, so strong results are more common in it than they were.

Biological target: human ether-à-go-go-related gene (hERG) potassium channel (human, UniProt Q12809)
Test: primary screen, population patch clamp on CHO cells stably expressing hERG; higher = less effect of the substance
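Further: peak tail current of the secondary pulse compared with the same well before compound.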

human ether-à-go-go-related gene (hERG) potassium channel, sequence (Q12809 whole entry, looked up): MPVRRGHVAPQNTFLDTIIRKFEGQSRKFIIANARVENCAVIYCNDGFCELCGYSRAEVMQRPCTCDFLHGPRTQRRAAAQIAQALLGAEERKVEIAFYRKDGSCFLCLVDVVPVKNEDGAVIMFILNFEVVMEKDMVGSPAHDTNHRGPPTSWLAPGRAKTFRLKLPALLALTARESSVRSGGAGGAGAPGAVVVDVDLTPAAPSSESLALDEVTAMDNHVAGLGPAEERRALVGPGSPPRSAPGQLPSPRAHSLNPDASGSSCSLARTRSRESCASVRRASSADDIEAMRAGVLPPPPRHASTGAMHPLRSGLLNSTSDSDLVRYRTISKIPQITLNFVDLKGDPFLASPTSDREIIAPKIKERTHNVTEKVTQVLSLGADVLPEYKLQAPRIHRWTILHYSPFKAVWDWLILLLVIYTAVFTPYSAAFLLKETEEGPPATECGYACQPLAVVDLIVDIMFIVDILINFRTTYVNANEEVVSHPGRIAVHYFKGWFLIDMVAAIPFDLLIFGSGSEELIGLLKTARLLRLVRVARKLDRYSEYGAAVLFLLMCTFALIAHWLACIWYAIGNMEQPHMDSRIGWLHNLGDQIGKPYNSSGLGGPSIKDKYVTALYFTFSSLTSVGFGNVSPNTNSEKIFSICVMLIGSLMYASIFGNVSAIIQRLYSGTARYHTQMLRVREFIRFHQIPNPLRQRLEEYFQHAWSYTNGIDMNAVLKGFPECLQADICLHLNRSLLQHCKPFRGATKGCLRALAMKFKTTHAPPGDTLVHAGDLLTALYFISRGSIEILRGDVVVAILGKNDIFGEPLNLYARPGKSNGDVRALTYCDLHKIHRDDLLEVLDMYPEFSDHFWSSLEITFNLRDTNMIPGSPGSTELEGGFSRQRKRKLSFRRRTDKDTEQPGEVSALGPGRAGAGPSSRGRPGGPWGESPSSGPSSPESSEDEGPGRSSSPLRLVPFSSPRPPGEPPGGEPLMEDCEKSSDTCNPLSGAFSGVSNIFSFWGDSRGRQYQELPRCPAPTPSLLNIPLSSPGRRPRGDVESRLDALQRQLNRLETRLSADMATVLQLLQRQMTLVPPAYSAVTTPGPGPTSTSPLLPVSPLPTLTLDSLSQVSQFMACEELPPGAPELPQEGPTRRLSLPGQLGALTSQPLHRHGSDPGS

Question: `c1cc(-c2nnc3n2CCC3)[nH]n1` was tested. Which “hERG current change (%, negative = inhibition) at 10uM” value did it give?
Answer: The value was 12.5%.

Question: For `Cc1cccc(NC(=S)NC(C)C(c2cccs2)N2CCN(C)CC2)c1C` (stereo not shown), which “hERG current change (%, negative = inhibition) at 10uM” value is on record?
Answer: Its value is -60.5%.

Question: How did the “hERG current change (%, negative = inhibition) at 10uM” value turn out when `COC(=O)C1=C(C)NC2=C(C(=O)CC(C)(C)C2)C1c1cnn(C)c1C` (stereo not shown) was run?
Answer: The value was 15.6%.

Question: For `CC(NC(=O)c1cccs1)C(=O)NC1=NCCS1` (stereo not shown), which “hERG current change (%, negative = inhibition) at 10uM” value is on record?
Answer: The value was 1.3%.

Question: Which “hERG current change (%, negative = inhibition) at 10uM” value does the source give for `CN1CCN(C(=O)Nc2ccc3c(c2)N(C)C(=O)c2ccccc2S3)CC1` here?
Answer: The value was 8.57%.

Question: How did the “hERG current change (%, negative = inhibition) at 10uM” value turn out when `O=C(NC1CCN(S(=O)(=O)c2cccc(F)c2)CC1)c1ccc(F)cc1` was run?
Answer: The value was 14.6%.

Question: With `Cc1c(C)c2ccc(OC(C)C(=O)NCCc3c[nH]c4ccccc34)cc2oc1=O` (stereo not shown) as the compound, how does the “hERG current change (%, negative = inhibition) at 10uM” value read?
Answer: Its value is -2.3%.

Question: `CCOC(=O)C1CCCN(S(=O)(=O)c2ccc(Br)c(OC)c2)C1` (stereo not shown) was tested. Which “hERG current change (%, negative = inhibition) at 10uM” value did it give?
Answer: The value was -14.3%.

Question: With `COc1ccccc1/C=N/Nc1cc(C)nc2ccc(C)cc12` as the compound, how does the “hERG current change (%, negative = inhibition) at 10uM” value read?
Answer: Its value is 7.89%.

Question: How did the “hERG current change (%, negative = inhibition) at 10uM” value turn out when `CC12CCC(C(=O)NC3CCCCC3)([C@H](Br)C1=O)C2(C)C` (stereo partly shown) was run?
Answer: Its value is 10.6%.

Question: How did the “hERG current change (%, negative = inhibition) at 10uM” value turn out when `CC1CCc2c(sc(NC(=O)CCC(=O)O)c2C(=O)NC2CC2)C1` (stereo not shown) was run?
Answer: The value was 18.1%.

Question: With `Cc1cccc2c1-c1sc(C(=O)N3CCCCC3)cc1CO2` as the compound, how does the “hERG current change (%, negative = inhibition) at 10uM” value read?
Answer: Its value is -18.6%.

Question: How did the “hERG current change (%, negative = inhibition) at 10uM” value turn out when `CN1CCN(c2ccc(Cl)cc2NC(=O)CC2OC(=O)c3ccccc32)CC1` (stereo not shown) was run?
Answer: Its value is -74.5%.

Question: `NS(=O)(=O)c1ccc(CCNC(=O)CSc2nc3ccccc3c(=O)n2CCC(=O)N2CCCCC2)cc1` was tested. Which “hERG current change (%, negative = inhibition) at 10uM” value did it give?
Answer: Its value is 19.8%.

Question: Which “hERG current change (%, negative = inhibition) at 10uM” value does the source give for `Cc1ccc(NP(=O)(c2ccccc2)c2nc3ccccc3s2)cc1` (stereo not shown) here?
Answer: The value was 3.27%.

Question: How did the “hERG current change (%, negative = inhibition) at 10uM” value turn out when `Cc1ccc(C(=O)N/C(=C\c2ccc(Cl)cc2)C(=O)NCCN2CCOCC2)cc1` was run?
Answer: The value was -75.1%.

Question: `CC(C)(C)P(=O)(c1ccncc1)N1CCCC1` (stereo not shown) was tested. Which “hERG current change (%, negative = inhibition) at 10uM” value did it give?
Answer: The value was 2.14%.

Question: With `O=C(Cn1nc(C(F)F)cc1C(F)F)N/N=C/c1ccc2c(c1)OCO2` as the compound, how does the “hERG current change (%, negative = inhibition) at 10uM” value read?
Answer: Its value is 24.7%.

Question: With `COc1ccc(CCNC(=O)C2CCCN(S(C)(=O)=O)C2)cc1OC` (stereo not shown) as the compound, how does the “hERG current change (%, negative = inhibition) at 10uM” value read?
Answer: The value was 12%.

Question: How did the “hERG current change (%, negative = inhibition) at 10uM” value turn out when `COc1ccc(N2C(=O)c3ccccc3NC23CCC(C)CC3)cc1` (stereo not shown) was run?
Answer: The value was 4.35%.

Question: With `CCc1noc(C)c1C(=O)OC(C)C(=O)Nc1ccccc1OC` (stereo not shown) as the compound, how does the “hERG current change (%, negative = inhibition) at 10uM” value read?
Answer: The value was -12.8%.

Question: For `CC(=O)c1ccc(OCCCN2CCCCC2)cc1.O=C(O)C(=O)O`, which “hERG current change (%, negative = inhibition) at 10uM” value is on record?
Answer: Its value is -22.2%.

Question: How did the “hERG current change (%, negative = inhibition) at 10uM” value turn out when `CN(C)c1cc[n+](CC(=O)c2ccc(-c3ccccc3)cc2)cc1.[Cl-]` was run?
Answer: The value was -2.97%.

Question: How did the “hERG current change (%, negative = inhibition) at 10uM” value turn out when `Cc1ccc(-n2c3c(cc(C(=O)NCc4ccco4)c2=O)C(=O)CC(C)(C)C3)cc1` was run?
Answer: The value was -6.38%.

Question: Which “hERG current change (%, negative = inhibition) at 10uM” value does the source give for `Cc1ccc(Cn2c(=N)n(CC(O)c3ccco3)c3ccccc32)cc1.Cl` (stereo not shown) here?
Answer: The value was -64.5%.

Question: For `Cc1cc2oc(=O)cc(CN3CCCCC3C)c2cc1Cl` (stereo not shown), which “hERG current change (%, negative = inhibition) at 10uM” value is on record?
Answer: The value was -0.834%.

Question: Which “hERG current change (%, negative = inhibition) at 10uM” value does the source give for `CCOc1ccc(C(C(=O)Nc2ccc(F)cc2)N(C(=O)Cn2nnc3ccccc32)C2CC2)cc1` (stereo not shown) here?
Answer: The value was -50.3%.

Question: With `CCc1ccc(-c2nc(CN3CCC(C(=O)N4CCN(c5ccccc5)CC4)CC3)c(C)o2)cc1` as the compound, how does the “hERG current change (%, negative = inhibition) at 10uM” value read?
Answer: The value was -71.3%.

Question: `COC(=O)c1ccc(CN2CCN(CC(C)C)C(CCO)C2)cc1` (stereo not shown) was tested. Which “hERG current change (%, negative = inhibition) at 10uM” value did it give?
Answer: Its value is -3.11%.

Question: How did the “hERG current change (%, negative = inhibition) at 10uM” value turn out when `Cc1c(C(=O)N2CCCCC2)nn(-c2ccc(Cl)cc2)c(=O)c1C#N` was run?
Answer: The value was -17.5%.

Question: With `Cc1[nH]n(-c2ccccc2)c(=O)c1C=NC1CCCCC1` as the compound, how does the “hERG current change (%, negative = inhibition) at 10uM” value read?
Answer: The value was -10.5%.

Question: `CC1CC(c2ccccc2)n2nc(NC(=O)c3cccs3)nc2N1` (stereo not shown) was tested. Which “hERG current change (%, negative = inhibition) at 10uM” value did it give?
Answer: The value was 16.6%.

Question: `CC(=O)c1ccc(NC(=O)C2CCCN2S(=O)(=O)c2ccc(F)cc2)cc1` (stereo not shown) was tested. Which “hERG current change (%, negative = inhibition) at 10uM” value did it give?
Answer: The value was -16.6%.

Question: With `COc1ccc(-c2noc(C(=O)NCc3ccccc3Cl)n2)cc1OC` as the compound, how does the “hERG current change (%, negative = inhibition) at 10uM” value read?
Answer: The value was 0.607%.

Question: For `COc1cc2c(=O)n(CC3CCCO3)c(=O)n(CC(=O)Nc3ccccc3)c2cc1OC` (stereo not shown), which “hERG current change (%, negative = inhibition) at 10uM” value is on record?
Answer: The value was -2.85%.

Question: With `CC(C)NC(=O)C1CCN(C(=O)C(C(=O)c2ccccc2)n2cc(Cl)ccc2=O)CC1` (stereo not shown) as the compound, how does the “hERG current change (%, negative = inhibition) at 10uM” value read?
Answer: The value was 6.17%.

Question: Which “hERG current change (%, negative = inhibition) at 10uM” value does the source give for `COc1cccc(CNCCc2c[nH]c3ccccc23)c1OC.Cl` here?
Answer: The value was -11.1%.

Question: Which “hERG current change (%, negative = inhibition) at 10uM” value does the source give for `CCCn1cnc2cc(NCc3ccc(Br)cc3)ccc21` here?
Answer: Its value is -73.9%.

Question: For `CCc1ccc(-c2nc(CN3CCCC(C(=O)O)C3)c(C)o2)cc1` (stereo not shown), which “hERG current change (%, negative = inhibition) at 10uM” value is on record?
Answer: The value was 14.2%.

Question: For `Cc1ccc(C)c(OC2=NS(=O)(=O)c3ccccc32)c1`, which “hERG current change (%, negative = inhibition) at 10uM” value is on record?
Answer: The value was 23.2%.

Question: `COc1ccc(CCNCc2ccc(OCc3ccccc3)cc2)cc1` was tested. Which “hERG current change (%, negative = inhibition) at 10uM” value did it give?
Answer: The value was -41.6%.

Question: For `Cc1ccc2c(c1)c1nnc(SCC(=O)N3CCCc4ccccc43)nc1n2CC(=O)O`, which “hERG current change (%, negative = inhibition) at 10uM” value is on record?
Answer: Its value is 20.2%.

Question: How did the “hERG current change (%, negative = inhibition) at 10uM” value turn out when `CC(=O)Nc1cccc(NC(=O)c2cccc(OCc3ccccc3)c2)c1` was run?
Answer: The value was 10.6%.

Question: How did the “hERG current change (%, negative = inhibition) at 10uM” value turn out when `COc1ccc(-c2c[n+]3c(n2-c2ccccc2)SCC3)cc1.[Br-]` was run?
Answer: Its value is -45.7%.

Question: How did the “hERG current change (%, negative = inhibition) at 10uM” value turn out when `CCOC(=O)c1c(C)[nH]c(C(=O)OC(C)C(=O)NCc2ccccc2)c1C` (stereo not shown) was run?
Answer: Its value is 17.4%.

Question: With `O=C(CN1C(=O)CSc2ccc(S(=O)(=O)N3CCOCC3)cc21)NCCCN1CCc2ccccc2C1` as the compound, how does the “hERG current change (%, negative = inhibition) at 10uM” value read?
Answer: Its value is -66.3%.

Question: Which “hERG current change (%, negative = inhibition) at 10uM” value does the source give for `S=c1[nH]cc(-c2ccccc2)n1-c1ccccc1Cl` here?
Answer: Its value is 9.61%.

Question: `CC(=O)c1sc(NC(=O)c2ccc(COc3ccccc3Cl)o2)nc1C` was tested. Which “hERG current change (%, negative = inhibition) at 10uM” value did it give?
Answer: Its value is 33.5%.

Question: With `Cc1csc(SCC(=O)Nc2nnc(C)s2)n1` as the compound, how does the “hERG current change (%, negative = inhibition) at 10uM” value read?
Answer: Its value is 15%.

Question: Which “hERG current change (%, negative = inhibition) at 10uM” value does the source give for `Cc1ccc(NC(=O)C2CCCN(C(=O)c3ccc(Cl)cc3)C2)c(C)c1` (stereo not shown) here?
Answer: The value was -59%.

Question: How did the “hERG current change (%, negative = inhibition) at 10uM” value turn out when `O=C(c1cc(-c2ccc(Cl)cc2)on1)N1CCOCC1` was run?
Answer: Its value is -0.136%.

Question: With `Clc1ccc(Cl)c(OCCN2CCCC2)c1` as the compound, how does the “hERG current change (%, negative = inhibition) at 10uM” value read?
Answer: Its value is -38.8%.

Question: For `COCCn1c(SCC(=O)Nc2cccc(C)n2)nnc1-c1ccco1`, which “hERG current change (%, negative = inhibition) at 10uM” value is on record?
Answer: Its value is -11.5%.

Question: Which “hERG current change (%, negative = inhibition) at 10uM” value does the source give for `Cc1cc(C(=O)Nc2c(F)c(F)c(F)c(F)c2F)n(-c2ccccc2)n1` here?
Answer: The value was -59.1%.

Question: How did the “hERG current change (%, negative = inhibition) at 10uM” value turn out when `COC(=O)c1ccc(NS(=O)(=O)c2ccc(SC)cc2)cc1` was run?
Answer: Its value is -2.34%.

Question: Which “hERG current change (%, negative = inhibition) at 10uM” value does the source give for `CCOc1ccc(S(=O)(=O)N2CCOCC2)cc1NC(=O)CN1C(=O)NC2(CCCCC2)C1=O` here?
Answer: Its value is -17.9%.

Question: For `N#Cc1cnn2c(-c3cccc([N+](=O)[O-])c3)ccnc12`, which “hERG current change (%, negative = inhibition) at 10uM” value is on record?
Answer: The value was -52.7%.

Question: `O=C(N1CCC(n2nc(-c3ccccc3)oc2=O)CC1)C1(c2ccccc2)CC1` was tested. Which “hERG current change (%, negative = inhibition) at 10uM” value did it give?
Answer: The value was -17.5%.

Question: Which “hERG current change (%, negative = inhibition) at 10uM” value does the source give for `C=CCn1c(O)c(C(C)=NCc2cc(OC)cc(OC)c2)c(=O)[nH]c1=O` here?
Answer: Its value is -37%.

Question: How did the “hERG current change (%, negative = inhibition) at 10uM” value turn out when `O=C(NCCC(=O)N(Cc1ccco1)Cc1cccs1)c1ccccc1Cl` was run?
Answer: Its value is -16.5%.

Question: How did the “hERG current change (%, negative = inhibition) at 10uM” value turn out when `O=C(CN1C2CCC1CC(O)(c1cccnc1)C2)Nc1ccc2c(c1)OCO2` (stereo not shown) was run?
Answer: Its value is -53.1%.
